Assay results published in PubChem BioAssay AID1868 (National Center for Advancing Translational Sciences (NCATS), 2009).
In all, about 270,000 compounds went through this assay and about 20 (0.007%) were called active. Calls come from the whole dose curve; as a rule, active = well fitted inhibition curve with a large enough effect; inconclusive = small, poorly fitted or top-dose-only effect, or effect the other way; inactive = flat fitted curve, though single readings scatter. The list is a sample of the results.

These compounds were tested against Galactokinase (Homo sapiens) (UniProt P51570) (assay: qHTS Assay for Inhibitors of Human Galactokinase (GALK)). Conditions: Purified GALK, Kinase-Glo residual ATP luminescence; series mostly up to 57.5 µM.
Sequence of Galactokinase (Homo sapiens) (P51570 whole entry, looked up): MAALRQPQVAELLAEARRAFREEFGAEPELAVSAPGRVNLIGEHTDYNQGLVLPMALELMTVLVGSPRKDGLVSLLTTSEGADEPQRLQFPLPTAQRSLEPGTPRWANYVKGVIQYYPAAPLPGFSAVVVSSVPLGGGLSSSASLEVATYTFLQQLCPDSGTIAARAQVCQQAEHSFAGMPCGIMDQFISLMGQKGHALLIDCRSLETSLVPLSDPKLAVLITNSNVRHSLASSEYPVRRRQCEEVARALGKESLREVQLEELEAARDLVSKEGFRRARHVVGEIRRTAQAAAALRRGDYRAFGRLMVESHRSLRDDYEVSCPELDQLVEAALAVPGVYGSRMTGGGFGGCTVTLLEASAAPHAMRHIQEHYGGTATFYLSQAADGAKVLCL
Excerpt: NIH Molecular Libraries Probe Production Centers Network [MLPCN] NIH Chemical Genomics Center [NCGC] MLPCN Grant: R03 MH085689-01 Assay Submitter (PI): Kent Lai (University of Utah School of Medicine, 50 N Mario Capecchi Drive, Salt Lake City, UT 84132) NCGC Assay Overview: Inherited deficiency of galactose-1-phosphate uridyltransferase (GALT) can result in a potentially lethal disorder called Classic Galactosemia (OMIM 230400). Several lines of evidence indicate that an elevated level of galactose-1-phosphate (gal-1-p), the product of galactokinase (GALK), is a major, if not sole, pathogenic mechanism in patients with classic galactosemia. Therefore, finding inhibitors of GALK is a potential novel therapy for this inherent metabolic disease and is the long term goal of this project. GALK (provided by the assay submitter) was assayed using ATP and D-(+)-Galactose (Sigma-Aldrich cat# G0750) as substrates. Promega Kinase-Glo Plus (cat# V3774) technology was used to detect the residual ATP following kinetic reaction. Briefly, the Kinase-Glo Plus contains Ultra-Glo [2] luciferase and D-luciferin which generates a bioluminescence signal from the remaining ATP.
NCGC Assay Protocol Summary: Three uL/well of ATP-buffer solution (35 uM ATP, 20mM HEPES pH8.0, 5 mM MgCl2, 60 mM NaCl, 1 mM DTT, 0.01% BSA final concentration) was dispensed into 1536-well, assay plates (Greiner, solid white medium-binding plates) with Aurora Discovery BioRAPTR Flying Reagent Dispenser (FRD; Beckton-Dickenson). Compound solution (23 nL) was transferred to the assay plate using the Kalypsys 1536-pin tool. One uL/well GALK-galactose solution (5 nM GALK, 100 uM galactose, 20 mM HEPES pH8.0, 5 mM MgCl2, 60 mM NaCl, 1 mM DTT, 0.01% BSA final concentration) was then added using the FRD yielding a total kinase reaction volume of 4 uL/ well. After 1 hour of room temperature incubation, 4 uL Kinase-Glo Plus reagent was added for a final assay volume of 8 uL/ well. Luminescence was detected with the ViewLux plate reader (Perkin Elmer, Waltham, MA) after 10 min incubation using a 1 sec exposure time and 2x binning.

outcome, inactive:
CCOC(=O)C(Cc1ccc(N)cc1)N1C(=O)c2ccccc2C1=O (stereo not drawn), COc1ccccc1N1CCN(/N=C/c2ccc(O)cc2O)CC1, CC(=O)N[C@@H](C)C(=O)N1CCC(n2nccc2NC(=O)CCCc2ccccc2)CC1, COc1ccc(C(=O)NCCSc2ccccc2C)cc1, CCOCc1nnc(NC(=O)CCS(=O)(=O)Cc2ccccc2)s1, CCC(=O)Nc1ccc(-c2ccc(N3CCCCC3)nn2)cc1, COc1ccc(-c2csc3ncnc(N4CCN(S(=O)(=O)c5ccccc5C#N)CC4)c23)cc1, CC(=O)Nc1ccc(S(=O)(=O)Nc2cc(C)cn(Cc3ccc(C)cc3)c2=O)cc1, COc1ccc(CN2CCCC(N3CCc4ccccc4C3)C2)c(O)c1 (stereo not drawn), CC1CCN(S(=O)(=O)c2ccc3c(c2)n(C)c(=O)n3C)CC1, Cc1ccccc1Nc1nc(-c2cccnc2)cs1, CC1=NN(C(N)=S)C(=O)C1N=Nc1cc(Cl)ccc1Cl (stereo not drawn), CC(C)(C)c1ccc(SCCc2ccncc2)cc1, O=C(/C=C/c1ccc([N+](=O)[O-])o1)NNC(=O)c1ccc(F)cc1, CC(C)(C)C(=O)NC1CC2CCCC(C1)N2C(=O)Nc1ccccc1F (stereo not drawn), Cc1cc(C)c2nc(N(CCN(C)C)C(=O)/C=C/c3cccs3)sc2c1, COc1ccc(C(=O)O/N=C(\N)c2ccccn2)cc1[N+](=O)[O-], CS(=O)(=O)N1CCN(C(=O)CSc2ccccc2)CC1, CCC(C)c1ccc(NC(=S)N2CCCC2)cc1 (stereo not drawn), O=C(CN1CCN(c2cccc(Cl)c2)CC1)Nc1ccc(S(=O)(=O)N2CCOCC2)cc1, CCc1ccccc1NC(=O)c1ccc2snnc2c1, CN(c1ccc(O)cc1)c1nc(-c2cccnc2)cs1, Cc1ccc(C(=O)Nc2nnc(C3=COCCO3)o2)cc1C, CCN1CCN(c2sc(S(C)(=O)=O)nc2S(=O)(=O)c2ccc(Cl)cc2)CC1, Cc1cccc(Nc2nc(-c3ccccc3)cs2)n1, COc1ccc(/C=C(\C#N)c2c[nH]c3ccccc23)cc1, COc1ccc(CCc2nc(-c3cccs3)no2)cc1, O=C(Nc1ncc([N+](=O)[O-])s1)C1COc2ccccc2O1 (stereo not drawn), COCCN1C(=O)N(c2ccc(Cl)cc2)C(=O)C1CC(=O)Nc1cc(OC)cc(OC)c1 (stereo not drawn), Cc1c(C)n(Cc2ccc(Cl)cc2)c2ccc(C(=O)NCCCN3CCOCC3)cc12, Cc1cccc2sc(N(CCCN(C)C)C(=O)CCS(=O)(=O)c3ccccc3)nc12, O=C(c1ccco1)N1CCN(C(=O)c2cc(-c3ccccc3F)no2)CC1, CCOC(=O)c1csc(CCNC(=O)c2oc3c(Cl)cc(C)cc3c2C)n1, COc1ccc(NC(=O)C/C(C)=N/NC(=O)c2cnccn2)cc1Cl, COc1ccc(/C=N/Nc2ccccc2C(=O)O)cc1, Cc1ccc(CNC(=O)C(=O)c2cn(CC(=O)N3CCOCC3)c3ccccc23)cc1, COc1ccc(C)cc1N(CC(=O)N1CCCC1)S(=O)(=O)c1ccccc1, CC(c1ccccn1)N(C)C(=O)c1ccc2nc(Cc3cccc(Cl)c3)oc2c1 (stereo not drawn), COc1ccc(OC)c(/C(C)=N\NC(=O)c2cc3cc(Cl)ccc3n2C)c1, O=C(O)c1ccccc1NC(=O)c1ccccc1-c1ccccc1C(=O)O, CCS(=O)(=O)Nc1ccc(C(=O)NCCSc2ccccc2)cc1, O=C(NCCc1ccc(Cl)cc1)c1cccc(N2CCCC2=O)c1, Cc1cc(=O)n2nc(N3CCCC(C(=O)NCc4ccc(Cl)cc4)C3)sc2n1 (stereo not drawn), Cc1ccc(C)c(S(=O)(=O)N2CCCOC2CNC(=O)C(=O)NC2CCCCC2)c1 (stereo not drawn), COc1ccc(C(=O)CCc2ccccc2O)c(OC)c1, O=C(/C=C/c1ccco1)NC(=S)N1CCCCC1, CN(Cc1cnccn1)C(=O)c1cc(COc2cccc(C(F)(F)F)c2)on1, O=C(N/N=C/c1c[nH]c2ccccc12)c1ccccc1O, Oc1ccccc1C1=NN(c2ccccc2)C(c2ccccc2)C1 (stereo not drawn), CCCN1CCn2c3c(c4cc(Br)ccc42)CCCC31 (stereo not drawn), COC(=O)c1cc(NS(=O)(=O)c2ccc3c(c2)c(=O)n(C)c(=O)n3C)cc(C(=O)OC)c1, CC(=O)c1ccc(S(=O)(=O)NCc2nnnn2-c2ccccc2)cc1, COc1cccc2[nH]c(C(=O)NCCc3ccccc3)cc12, Cc1cccnc1CC(C)NC(=O)c1cc(COc2cncc(Cl)c2)on1 (stereo not drawn), COc1ccc(N2CCN(C(=O)c3cccs3)CC2)cc1, Cc1onc(C(=O)Nc2ccc3c(c2)OCO3)c1[N+](=O)[O-], C/C(=N\Nc1nncc2ccccc12)c1ccc(Cl)c([N+](=O)[O-])c1, CC(=O)c1ccc(NC(=O)CCNS(=O)(=O)c2cc(Br)cnc2N)cc1, COc1ccccc1CCNC(=O)c1c(C)nn(CC(C)C)c1Cl, Cn1c(NC(=O)c2ccccc2)nc2ccccc21, C=CCNC(=S)/N=c1/ccccn1Cc1ccccc1, CCCCc1nc2cc(C(=O)N3CCCCC3CCO)ccc2o1 (stereo not drawn), COc1cccc(OCc2cc(C(=O)N3CCN(C(=O)c4ccco4)CC3)no2)c1, CCOc1ccc(C2C(C#N)=C(N)N(N(C)C)C3=C2C(=O)CCC3)cc1 (stereo not drawn), CC(=O)c1cccc(NC(=O)CN2C(=O)c3cccnc3Oc3ccc(Cl)cc32)c1, O=C(CN1CCN(S(=O)(=O)c2cc(Cl)ccc2Cl)CC1)c1ccc(O)c(O)c1, COc1ccccc1CCCNC(=O)C1CCC(=O)N(CCN2CCOCC2)C1 (stereo not drawn), COc1ccc(CCNCc2c(-c3ccccc3)n(C)c3ccccc23)cc1, CCn1nnnc1SCC(=O)Nc1ccc(N(C)C)cc1, O=C(CN1CCCCCC1)Nc1ccc(Br)cc1[N+](=O)[O-], COCCNC(=O)c1ccc2nc(Cc3ccc(OC)c(OC)c3)oc2c1, CCOc1ccc(C(=O)CCN2CCOCC2)cc1, O=C(c1cc(COc2ccc(F)c(F)c2)on1)N1CCOCC1, Cc1cc(Br)ccc1NC(=S)NC1CCCC1, CC(C)c1ccc(NC2CCCN(C(=O)c3ccncc3)C2)cc1 (stereo not drawn), CC(=O)c1ccc(OC(=O)N2CCOCC2)cc1, CCC(=O)Nc1ccc2nn(-c3ccc(F)cc3)nc2c1, C=CCc1cccc(/C=N/NC(=O)COc2ccc(-n3cnnn3)cc2)c1O, O=C(Cc1cccs1)Nc1ccc([N+](=O)[O-])cc1, COc1ccc(N2CCN(C3CCCCC3NS(=O)(=O)c3ccccc3)CC2)cc1 (stereo not drawn), CN(C)CCCNC(=S)N1CCC(c2nc3ccccc3[nH]2)CC1, COc1ccc(OCc2cc(C(=O)NCC3(C)COC3)no2)c(Cl)c1, O=C(N/C(=C\c1ccc([N+](=O)[O-])cc1)C(=O)N1CCCCC1)c1ccco1, c1ccc(-c2ccc(OCCN3CCOCC3)cc2)cc1, COc1cc(C(=S)N2CCOCC2)cc(OC)c1OC(=O)c1ccc([N+](=O)[O-])cc1[N+](=O)[O-], Cc1ccc(-c2noc(C3CCCN(C(=O)c4cccc(Cl)c4)C3)n2)o1 (stereo not drawn), C/C(=N\NC(=O)c1ccoc1C)c1ccccc1O, Cc1ccc(CNC(=O)C(=O)c2cn(CC(=O)N3CCCC3)c3ccccc23)cc1
